High-throughput results deposited in PubChem BioAssay by ICCB-Longwood Screening Facility, Harvard Medical School.
CapD inh: CapD enzyme inhibition | actives 0.23% (n = 140,000) | purified CapD enzyme, fluorescence intensity read-out; stronger effect = lower value | z-score (concentration not given with the values); in the data active means z-score mostly below about -2.9, no sharp cut-off; inactive means mostly above about -1.9
Numbers without * were called inactive. The full list was thinned out, with hits kept by preference.

SMILES	CapD inh
NC(=O)c1ccccc1NC(=O)Nc1ccccc1	3.7
Cc1cccc(N2C(=O)C(N3C(=O)c4c(Cl)c(Cl)c(Cl)c(Cl)c4C3=O)C2c2cccs2)c1 (stereo unspecified)	-0.365
COc1ccc(NC(=O)CCCN2C(=O)/C(=C\c3ccco3)SC2=S)cc1	-0.315
O=C1NC(=S)NC(=O)C1=C/C=C/c1ccccc1	0.025
O=C(/C=N/O)Nc1ccccc1F	-0.21
COc1ccccc1N1CCN(S(=O)(=O)c2ccc(F)c(C(=O)Nc3ccc(Br)cc3)c2)CC1	0.4
Cc1cccc(CCOC(=O)NC(CCCNC(=O)OCc2ccccc2)C(=O)OCc2ccccc2)c1 (stereo unspecified)	-0.305
COc1ccc(/C(C#N)=C/c2cc(OC)c(OC)c(OC)c2)cc1	18.9
COc1c(C#N)sc2ccccc12	-0.385
O=C(/C=C/c1ccco1)C1CC1	-3.09
COc1ccccc1-c1c(C)nn2c(N3CCc4ccccc43)cc(C)nc12	3.23
CCN1CCN(C(c2cccs2)C(C)NC(=O)C(C)C)CC1 (stereo unspecified)	-5.38*
CCSc1sc(CC)cc1C1C(C(=O)Nc2cc(C)ccn2)=C(C)NC2=C1C(=O)CCC2 (stereo unspecified)	0.045
Cc1ccc(N=Cc2ccc3ncccc3c2)c(Br)c1	-0.26
O=C(NN1S(=O)(=O)c2ccccc2S1(=O)=O)c1cscn1	-5.99*
CCC(Cc1ccccc1)NC(=O)c1ccc2c(c1)NC(=O)c1ccccc1S2 (stereo unspecified)	0.4
O=C(Nc1ccc(Br)cc1)c1cnn2c1NC(c1ccc(Br)cc1)CC2C(F)(F)F (stereo unspecified)	0.02
O=c1c2nccnc2nc(SCc2ccc(F)cc2)n1Cc1ccccc1	-0.305
COc1cc(/C=C2/SC(=S)N(NC(C)=O)C2=O)ccc1O	-4.8*
O=C(OCC#Cc1ccccc1)N1CCN(c2ccc(Cl)cc2)CC1	-0.595
O=C1OCCN1/N=C/c1ccc([N+](=O)[O-])o1	-0.03
O=C(O)C1Nc2c(I)cccc2C2C=CCC12 (stereo unspecified)	-8.09*
O=S1(=O)c2ccccc2S(=O)(=O)N1Cc1ccccc1Cl	0.165
Cc1ccc(-c2csc(=Nc3ccccc3)n2CCc2ccccc2)cc1C	-0.7
O=C(NN1S(=O)(=O)c2ccccc2S1(=O)=O)c1ccc(Br)cc1	0.285
SMILES	CapD inh
O=C(O)CSc1sc(=S)sc1SCC(=O)O	-4.99*
COc1cc(CCC(=O)NCc2ccccc2)cc(OC)c1OC	-0.955
CCN(Cc1ccncc1)C(=O)C1CC1C (stereo unspecified)	0.205
CC1CN(c2cc(=O)n(-c3ccc(Cl)cc3)c(=O)[nH]2)CC(C)O1 (stereo unspecified)	-4.1*
CCOC(=O)/C(C#N)=C/Nc1ccn[nH]1	-1.89
CCOc1nc(S(=O)(=O)c2ccc(C)cc2)c(Cl)s1	-0.155
COc1cc(/C=C2\SC(=S)N(NC(=O)c3ccc(Br)cc3)C2=O)cc(OC)c1OC	0.76
Cc1c(C#N)sc2ccccc12	-0.92
CCc1ccc(NC(=O)CSc2nc3nccnc3c(=O)n2CCC(C)C)cc1	-0.36
O=C(CCCn1c(SCc2cc(=O)n3cc(Cl)ccc3n2)nc2ccccc2c1=O)NCc1ccccc1Cl	1.78
CCc1ccc(C(=O)Cn2c(NCCO)nc3ccccc32)cc1	-0.33
CC(=O)Oc1ccc(N(C(C)=O)S(=O)(=O)c2ccccc2)cc1	-4.21*
COC(=O)C1=C(C(=O)OC)SC(=C2C(=S)C(C)(C)N(C(=O)c3cccc(OC)c3)c3c(OC)cccc32)S1	0.83
COc1ccc(N2C(=O)/C(=C\c3ccc(Br)cc3)C(=O)NC2=S)cc1	-1.71
Cc1cc2c(n1-c1ccc(C(=O)O)cc1)CCCC2	-7.48*
Cc1cc(/C=C2\C(=O)NC(=O)N(c3ccc(Br)cc3)C2=O)c(C)n1-c1cc(C(=O)O)cc(C(=O)O)c1	-0.935
FC(F)(F)c1cc(NCc2ccccc2C(F)(F)F)nc(-c2ccccn2)n1	0.36
N#Cc1ccc(CSc2nc3ncccc3c(=O)n2Cc2ccccc2)cc1	-6.45*
CCOc1ccc(/C=C2/C(=O)N(C)C(=S)N2CC(=O)OC)c(OCC)c1	0.29
COc1cccc(C(=O)NC(c2ccco2)c2c(O)ccc3ccccc23)c1 (stereo unspecified)	1.09
c1nc(N2CCN3CCCC3C2)c2[nH]cnc2n1 (stereo unspecified)	0.92
COc1cc(C2=N/C(=C\c3cc(Br)cs3)C(=O)O2)cc(OC)c1OC	-2.17
Cc1ccc(-c2nnc(-c3c(-c4ccccc4)nn(C)c3Cl)o2)cc1	-0.15
CCOC(=O)/C(C#N)=C/Nc1ccc2c(c1)OCO2	-0.6
Cc1ccc(C)n1NC(=O)c1ccco1	0.055
SMILES	CapD inh
COCCNC(=O)CSc1nc2cc(C(=O)NCCOC)ccc2c(=O)n1Cc1ccc2c(c1)OCO2	-0.05
CCOC(=O)C1=C(C)C2C3C(=O)N(c4ccccc4[N+](=O)[O-])C(=O)C3C1(C)C1C(=O)N(c3ccccc3[N+](=O)[O-])C(=O)C21 (stereo unspecified)	-0.585
O=C(OCC1COC2(CCCCC2)O1)N1CCC(O)(Cc2ccccc2)CC1 (stereo unspecified)	-0.2
CCC(Nc1ccccc1)C(=O)N/N=C/c1ccccc1O (stereo unspecified)	-0.1
COc1ccc(N(C(=O)c2ccccc2)S(=O)(=O)c2ccc(Cl)cc2)cc1	0.455
NC(=O)CSc1sc(=S)sc1SCC(N)=O	-1.14
O=C(ON1C(=O)CCC1=O)c1ccc(Br)o1	-5.7*
CC(C)NC(=O)c1ccc2c(=O)n(Cc3ccco3)c(=S)[nH]c2c1	-5.07*
COc1cc([N+](=O)[O-])cc2sc(NC(=O)c3ccccc3NS(=O)(=O)c3ccc(C)cc3)nc12	0.17
COc1cc(/C=C2\C(=O)NC(=S)N(c3ccccc3C)C2=O)cc([N+](=O)[O-])c1O	-5.96*
Cc1cc(N2CCN(c3ccccn3)CC2)n2ncnc2n1	-0.31
CCOC(=O)CC(=O)CSc1nc(-c2cccs2)cc(-c2ccc(OC)cc2)c1C#N	4
CCCC(=O)Oc1ccc(N(C(=O)CCC)S(=O)(=O)c2ccccc2)cc1	-0.49
CC(C)OCCCNC(=O)c1ccc2c(=O)n(Cc3ccco3)c(SCC(=O)Nc3nccs3)nc2c1	0.18
O=C(O)c1ccc(N2CCCCC2)cc1	-0.065
CC(=O)N1CCN(C(=O)c2cncc(Br)c2)CC1	0.28
COc1ccc2c(c1)c(=O)c1ccccc1n2CC(=O)Nc1ccc(F)cc1F	-0.09
Cc1ccc(S(=O)(=O)Nc2cccc3nnc(C)cc23)cc1	1.21
CCN(CC)c1ncc2c(=S)[nH]c(=S)[nH]c2n1	-1.46
CC(C)C(=O)NC(C)C(c1cccs1)N1CCOCC1 (stereo unspecified)	-0.39
CC1(C)CC(=O)C(C(=S)Nc2ccccc2)C(=O)C1	-0.09
Cc1ccc(C)n1-c1ccc(C(=O)O)cc1	-13.4*
N#CC(C#N)=NNc1ccccc1C(N)=O	-5.96*
Cc1ccc(N2C(=O)C(N3C(=O)c4ccccc4C3=O)C2c2ccc(F)cc2)cc1F (stereo unspecified)	-0.18
CCc1ccc(-n2c(=S)sc3c(=O)[nH]c(SCC(=O)Nc4nccs4)nc32)cc1	0.14
SMILES	CapD inh
NC(CO)C(=O)N/N=C/c1ccc(O)c(O)c1O (stereo unspecified)	-6.9*
CCc1cc2c(=O)c(-c3ccc4c(c3)OCO4)c(C(F)(F)F)oc2c(CN(C)C)c1O	-4*
CC(C)(C#N)NC(=O)Nc1ccccc1	-1.55
CN(C)C(=O)c1cccc2c1NC(c1ccc(Br)cc1)C1CC=CC21 (stereo unspecified)	-0.475
CCOC(=O)c1c(C)oc2ccc(OCC(=O)c3ccc(Br)cc3)cc12	-0.13
COc1cc(/C=C2\C(=O)NC(=S)N(c3ccc(Cl)cc3)C2=O)cc([N+](=O)[O-])c1O	-2.81
COc1ccc(C(=O)Nc2cc(C(C)=O)c(/C=C/N(C)C)oc2=O)cc1	-0.615
